The text below walks through data of PubChem BioAssay (NCATS).

Experiment [1] is described as follows: qHTS for Inhibitors of Cell Surface uPA Generation: Validation Assay (AID 493164).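 Also: RAW 264.7 macrophage cells exposed to compound for 18 h.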 In outline:
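RAW 264.7, 4000 cells/well, o/n plating; cpd 7-pt 1:5 dilution 2.45 nM–38.3 uM final; 18 h, 37 C/5% CO2; ATP-Lite, 5 s luminescence exposure.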

For experiment [2], the target named is Galactokinase (Homo sapiens) (UniProt P51570). Briefly: qHTS Validation Assay for Inhibitors of Human Galactokinase (GALK) (AID 493189). In outline: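 Compounds were pin-transferred into ATP buffer, then GALK-galactose mix was added (final 5 nM enzyme, 100 uM galactose, 35 uM ATP). After 1 h at room temperature, remaining ATP was measured luminescently.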
Galactokinase (Homo sapiens), sequence (P51570 whole entry, looked up): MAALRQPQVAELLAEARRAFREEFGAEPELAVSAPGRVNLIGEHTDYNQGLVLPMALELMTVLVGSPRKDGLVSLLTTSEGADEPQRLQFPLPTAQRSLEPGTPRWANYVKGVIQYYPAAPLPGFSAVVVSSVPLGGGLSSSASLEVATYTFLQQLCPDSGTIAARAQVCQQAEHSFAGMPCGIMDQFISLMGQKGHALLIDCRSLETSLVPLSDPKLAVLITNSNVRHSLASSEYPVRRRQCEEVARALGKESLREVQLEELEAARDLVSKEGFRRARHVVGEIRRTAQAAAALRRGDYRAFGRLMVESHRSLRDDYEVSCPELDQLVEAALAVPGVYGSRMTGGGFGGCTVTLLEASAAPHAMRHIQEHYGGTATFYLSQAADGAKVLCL
In experiment [3] the target is Peptidyl-prolyl cis-trans isomerase NIMA-interacting 1 (Homo sapiens) (UniProt Q13526). Kind of experiment: qHTS Validation Assay to Find Inhibitors of Pin1 (AID 504536; active = well fitted inhibition curve with a large enough effect in the polarisation, with a control signal flat, not every such curve was filed as active; the % refers to the polarisation; also: potency is read from the fitted curve at half-maximal effect). In outline:
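Fluorescence polarization competition: compounds (titration) displace HiFluor-488-labeled Pin1-1b peptide from Pin1 (0.3 uM final) in pH 7.5 HEPES buffer with DTT, 10 min at room temperature; %Activity normalized to no-enzyme wells, curves fitted.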

The target in experiment [4] is Phosphoglycerate kinase, glycosomal (Trypanosoma brucei brucei) (UniProt P07378). Briefly: qHTS Validation Assay to Find Inhibitors of Phosphoglycerate Kinase (AID 504547). In outline:
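PGK activity was coupled to GAPDH (100nM final), which generates the unstable substrate 1,3-bisphosphoglycerate in-well. Reactions ran 60 minutes at room temperature in 100mM TEA pH 7.6, 5mM MgCl2, 0.01% Tween-20, then Kinase-Glo Plus luminescence was read.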

The target of experiment [5] is phosphoglycerate mutase (Leishmania major) (UniProt Q4Q090). Briefly: qHTS Validation Assay to Find Inhibitors of Phosphoglycerate Mutase (AID 504548).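 Also: end-point luminescence from Kinase-GloPlus after the PGAM reaction; series mostly up to about 58 µM.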 Particulars: Potency: inhibition qHTS. In outline:
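Inhibition of L. major PGAM was assessed by Kinase-GloPlus luminescence following a 45-minute room-temperature reaction with enzyme at 1.25nM final.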

For experiment [6], the target named is Ubiquitin carboxyl-terminal hydrolase 1 (Homo sapiens) (UniProt O94782). Kind of experiment: Inhibitors of USP1/UAF1: Pilot qHTS (AID 504865). Also: nearly all actives have a fitted effect of over 35% in size. Also: potency is read from the fitted curve at half-maximal effect. An outline of the steps: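 Kinetic fluorescence assay: 1nM USP1/UAF1, 15 min compound preincubation, then 150nM Ub-Rho; 480/540 nm.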
Ubiquitin carboxyl-terminal hydrolase 1 (Homo sapiens), sequence (O94782 whole entry, looked up, the tested form may be a part): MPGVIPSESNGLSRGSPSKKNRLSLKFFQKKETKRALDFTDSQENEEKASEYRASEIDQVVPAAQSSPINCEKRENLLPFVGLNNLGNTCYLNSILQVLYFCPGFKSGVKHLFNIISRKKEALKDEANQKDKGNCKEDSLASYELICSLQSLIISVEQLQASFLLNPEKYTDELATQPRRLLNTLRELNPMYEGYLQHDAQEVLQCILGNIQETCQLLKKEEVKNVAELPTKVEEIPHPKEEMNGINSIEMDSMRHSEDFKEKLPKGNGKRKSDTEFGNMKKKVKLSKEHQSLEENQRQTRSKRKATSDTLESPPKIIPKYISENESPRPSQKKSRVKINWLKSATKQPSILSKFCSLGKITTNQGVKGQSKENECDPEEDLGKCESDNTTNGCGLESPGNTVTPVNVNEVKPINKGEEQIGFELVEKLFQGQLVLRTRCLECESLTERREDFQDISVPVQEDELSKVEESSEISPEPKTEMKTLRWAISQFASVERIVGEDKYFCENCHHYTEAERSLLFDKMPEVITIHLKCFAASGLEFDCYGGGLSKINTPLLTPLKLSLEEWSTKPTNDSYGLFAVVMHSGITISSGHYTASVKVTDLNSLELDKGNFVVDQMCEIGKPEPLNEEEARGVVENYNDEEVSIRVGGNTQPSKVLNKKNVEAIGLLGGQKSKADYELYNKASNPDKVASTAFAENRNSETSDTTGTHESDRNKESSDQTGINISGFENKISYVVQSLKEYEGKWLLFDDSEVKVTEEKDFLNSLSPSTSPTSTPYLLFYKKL
Experiment [7] can be described thus: qHTS for Inhibitors of ATXN expression: Validation (AID 588378). Also: nearly all actives have a fitted effect of over 75% in size. Also: potency is read from the fitted curve at half-maximal effect. An outline of the steps: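 Validation of ATXN2 expression inhibitors uses a cell-based luciferase fusion reporter in HEK293 cells, with 24 h compound exposure and paired viability (fluorescence) and reporter (luminescence) end-point reads.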
A short description of experiment [8]: Validation screen for small molecules that induce DNA re-replication in SW480 colon adenocarcinoma cells (AID 504364). Also: potency is read from the fitted curve at half-maximal effect. An outline of the steps:
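Cells are treated 48 hr with test compound, stained 40 min with Hoechst at 37 C, and scanned for nuclear fluorescence; compounds inducing re-replication increase nuclei with elevated intensity.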

Experiment [9] in a line: qHTS for Inhibitors of ATXN expression: Validation of Cytotoxic Assay (AID 588349).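 Also: cells exposed to compound for 72 hr.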 Also: potency is read from the fitted curve at half-maximal effect. In outline: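 HEK293, compound dose series, 72 hr / 37 degrees C; viability via CellTiter Glo (intracellular ATP).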
The target of experiment [10] is DNA dC->dU-editing enzyme APOBEC-3G (Homo sapiens) (UniProt Q9HC16). Kind of experiment: qHTS for inhibitors of Vif-A3G interactions: Validation (AID 588379). In outline:
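HeLa cells stably expressing Vif and A3G-eYFP, 700 cells/well, incubated overnight at 37 deg C, then exposed to compound overnight at 37 deg C. Inhibition of Vif-mediated degradation read as increased yellow fluorescence (Ex 488/Em 500-530) by laser-scanning cytometry.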

Where “and” joins values, the source holds several entries; their conditions need not be identical. Equal values may be shown once. Results filed as inconclusive are left out. Calls of active or inactive are those of the source. Unless noted, calls follow the shape of the dose curve; as a rule, active = well fitted curve in the direction sought with a large enough effect; inconclusive = small, poorly fitted or top-dose-only effect, or another doubt; inactive = no such curve, though single readings can be large; an effect the other way counts as inactive or inconclusive.

DNA dC->dU-editing enzyme APOBEC-3G (Homo sapiens), sequence (Q9HC16 whole entry, looked up): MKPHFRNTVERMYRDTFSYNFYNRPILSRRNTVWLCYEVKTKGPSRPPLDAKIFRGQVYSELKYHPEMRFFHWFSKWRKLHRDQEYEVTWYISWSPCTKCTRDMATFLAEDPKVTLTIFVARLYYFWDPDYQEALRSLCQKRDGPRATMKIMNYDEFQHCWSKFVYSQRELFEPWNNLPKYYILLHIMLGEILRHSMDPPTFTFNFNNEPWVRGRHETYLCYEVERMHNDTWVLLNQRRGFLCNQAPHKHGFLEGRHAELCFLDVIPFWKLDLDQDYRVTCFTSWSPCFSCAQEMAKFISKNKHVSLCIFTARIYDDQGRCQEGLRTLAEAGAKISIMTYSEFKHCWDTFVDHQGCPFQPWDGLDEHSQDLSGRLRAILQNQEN
phosphoglycerate mutase (Leishmania major), sequence (Q4Q090 1-553): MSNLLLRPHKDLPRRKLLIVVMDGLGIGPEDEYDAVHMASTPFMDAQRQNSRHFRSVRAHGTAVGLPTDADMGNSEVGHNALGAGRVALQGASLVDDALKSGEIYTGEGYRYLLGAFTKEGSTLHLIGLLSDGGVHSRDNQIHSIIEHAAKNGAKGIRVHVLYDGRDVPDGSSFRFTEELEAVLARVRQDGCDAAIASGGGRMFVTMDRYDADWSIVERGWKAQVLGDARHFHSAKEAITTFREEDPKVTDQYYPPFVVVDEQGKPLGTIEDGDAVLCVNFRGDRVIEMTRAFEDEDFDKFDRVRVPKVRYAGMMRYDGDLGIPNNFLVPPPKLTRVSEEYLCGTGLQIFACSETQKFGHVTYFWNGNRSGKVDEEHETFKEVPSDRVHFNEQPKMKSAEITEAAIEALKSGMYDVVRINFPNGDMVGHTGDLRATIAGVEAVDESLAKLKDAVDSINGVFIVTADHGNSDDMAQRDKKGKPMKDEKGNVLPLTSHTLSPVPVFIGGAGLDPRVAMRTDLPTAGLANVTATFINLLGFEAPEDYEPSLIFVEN
Phosphoglycerate kinase, glycosomal (Trypanosoma brucei brucei), sequence (P07378 whole entry, looked up): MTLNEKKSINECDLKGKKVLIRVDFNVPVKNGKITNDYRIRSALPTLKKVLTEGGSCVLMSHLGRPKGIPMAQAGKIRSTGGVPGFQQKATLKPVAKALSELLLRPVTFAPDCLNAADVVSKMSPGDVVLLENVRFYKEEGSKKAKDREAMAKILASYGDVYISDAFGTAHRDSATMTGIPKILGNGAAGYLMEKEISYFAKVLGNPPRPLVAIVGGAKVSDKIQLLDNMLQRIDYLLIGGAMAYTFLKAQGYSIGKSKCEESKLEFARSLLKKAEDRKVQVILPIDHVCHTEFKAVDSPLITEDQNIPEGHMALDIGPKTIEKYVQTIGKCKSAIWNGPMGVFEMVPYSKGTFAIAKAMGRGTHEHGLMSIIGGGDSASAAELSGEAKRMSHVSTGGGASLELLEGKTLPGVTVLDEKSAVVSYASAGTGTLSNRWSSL
Peptidyl-prolyl cis-trans isomerase NIMA-interacting 1 (Homo sapiens), sequence (Q13526 whole entry, looked up): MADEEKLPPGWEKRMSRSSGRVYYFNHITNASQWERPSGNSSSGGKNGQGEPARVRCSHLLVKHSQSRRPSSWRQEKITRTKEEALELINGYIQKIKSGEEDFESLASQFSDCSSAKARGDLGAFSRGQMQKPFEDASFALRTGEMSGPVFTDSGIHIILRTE

For `COc1cc(OC)c(/C=C2/C(=O)Nc3ccccc32)c(OC)c1`, the call in [1] was inactive. Besides, the Potency result in experiment [2], in [3], in [4], in experiment [5] and in experiment [6] was “inactive” each time.
In the case of `O=C(/C=C/c1ccc(O)c(O)c1)OCCc1ccccc1`, in [1], the compound was called inactive. The Potency result in experiment [2], in experiment [3], in experiment [4], in experiment [5] and in [7] was “inactive” each time.
As for `COC(=O)c1c(C)[nH]c(C)c1C(=O)c1ccccc1Cc1ccccc1`, the compound was called inactive in [1]. Further, the Potency entry in [2], in [8], in experiment [3], in [4], in experiment [5] and in experiment [9] was “inactive” throughout. The Potency result in [7] and in experiment [10] was “inactive” each time.
As to `Ic1ccc(N2CCN(Cc3c[nH]c4ncccc34)CC2)cc1`, the result in experiment [1] was inactive. Also, the Potency result in experiment [2], in experiment [8], in [4] and in experiment [5] was “inactive” throughout. Moreover, the Potency in experiment [6] is 50.1 µM (active).
In the case of `CCCCCCCCCCCCCCCCCC(=O)NCC(COP(=O)([O-])OCC[N+](C)(C)C)OCC` (stereo unspecified), in experiment [1], the result was inactive. Also, the Potency entry in experiment [2], in experiment [4] and in [5] was “inactive” throughout. Moreover, the Potency in experiment [9] is 17.8 µM (active).
For `CN=c1nc(-c2ccccc2)n(-c2ccccc2)s1`, the compound was classed as inactive in experiment [1]. Further, the Potency result in experiment [2], in experiment [8], in [3], in experiment [4] and in experiment [6] was “inactive” in each case.
On to `O=C(c1cc(O)c(O)c([N+](=O)[O-])c1)c1ccccc1F`, for which the result in experiment [1] was inactive. The Potency entry in experiment [2], in experiment [8], in experiment [5], in [6], in [9] and in experiment [7] was “inactive” in each case.
Regarding `Oc1ccccc1O`, the outcome in [1] was inactive. The Potency entry in experiment [2], in experiment [8], in experiment [3], in experiment [5] and in [6] was “inactive” each time.
Turning to `CCCCCC(O)c1cccc(OCc2ccc3ccccc3n2)c1` (stereo unspecified), the outcome in [1] was inactive. Moreover, the Potency entry in experiment [2], in experiment [8], in experiment [4] and in experiment [5] was “inactive” in each case.
Turning to `COc1ccccc1N1CCN(CCCCNS(=O)(=O)c2cccc3c(N(C)C)cccc23)CC1`, the compound was called inactive in experiment [1]. The Potency entry in [2], in experiment [4], in experiment [5] and in [6] was “inactive” throughout. Moreover, in experiment [8], the Potency is 14.6 µM (active).
For the compound `O=C1O/C(=C/Br)CCC1c1cccc2ccccc12` (stereo unspecified), the outcome in experiment [1] was inactive. In addition, the Potency entry in [2], in experiment [8], in experiment [3], in [4] and in experiment [5] was “inactive” throughout. The Potency in experiment [9] was 31.6 µM (active); in [7] it was 25.1 µM (active).
In the case of `COC1=C(OC)C(=O)c2ccccc2C1=O`, in [1], the call was inactive. The Potency result in [2], in [4] and in [5] was “inactive” in each case. The Potency in experiment [6] was 17.8 µM (active).
For the compound `C#CCN1C(C)=C(C(=O)OC)C(c2cccc([N+](=O)[O-])c2)C(C(=O)OCC)=C1C` (stereo unspecified), in [1], the compound was classed as inactive. Further, the Potency entry in experiment [2], in [8], in [3], in experiment [4], in experiment [5] and in experiment [9] was “inactive” each time. The Potency result in [7] was “inactive”.
In the case of `O=C(Nc1cccc(C(=O)Nc2ccc(S(=O)(=O)O)c3cc(S(=O)(=O)O)cc(S(=O)(=O)O)c23)c1)Nc1cccc(C(=O)Nc2ccc(S(=O)(=O)O)c3cc(S(=O)(=O)O)cc(S(=O)(=O)O)c23)c1`, the compound was called inactive in experiment [1]. Further, the Potency entry in [2], in [8], in experiment [5], in experiment [9] and in experiment [10] was “inactive” in each case. For the same compound, the Potency in [3] was 6.75 µM (active); in experiment [6] it was 28.2 µM (active) and 12.6 µM (active).
Consider `O=c1[nH]c2cc(C(F)(F)F)ccc2n1-c1cc(C(F)(F)F)ccc1O`, for which the outcome in experiment [1] was inactive. Also, the Potency result in experiment [2], in [8], in experiment [3], in experiment [4], in experiment [5] and in [9] was “inactive” each time. Also, the Potency entry in [7] was “inactive”.
In the case of `CCCCCCCC/C=C\CCCCCCCC(=O)NCCO`, the outcome in [1] was inactive. The Potency entry in experiment [2], in [8], in experiment [3], in [4], in [5] and in experiment [9] was “inactive” each time. In addition, the Potency entry in experiment [7] and in experiment [10] was “inactive” each time.
For `CCCCCCCCCCCCCCCC(=O)OC(CC(=O)O)C[N+](C)(C)C` (stereo unspecified), the outcome in experiment [1] was inactive. Further, the Potency result in experiment [2], in experiment [3], in experiment [4] and in experiment [5] was “inactive” each time. Further, in experiment [6], the Potency is 50.1 µM (active).
With `O=C(/C=C/c1ccc(O)cc1)c1ccc(O)cc1O`, the compound was called inactive in experiment [1]. Also, the Potency result in [2], in experiment [3], in experiment [4] and in [7] was “inactive” in each case. For the same compound, the Potency in [6] is 79.4 µM (active).
For `Oc1cc2c(cc1O)CN(C(=S)NCCc1ccc(Cl)cc1)CCC2`, the compound was classed as inactive in experiment [1]. Further, the Potency entry in experiment [2], in experiment [3], in experiment [4], in [5], in experiment [9] and in experiment [10] was “inactive” throughout.
Consider `O=C(O)/C=C/C(O)c1ccc(Cl)cc1` (stereo unspecified), for which the compound was classed as inactive in experiment [1]. For the same compound, the Potency entry in experiment [2], in experiment [8], in experiment [4], in [5], in [6] and in experiment [9] was “inactive” in each case. Further, in [7], the Potency result was “inactive”.
Consider `CN1CCc2cccc3c2C1Cc1ccc(O)c(O)c1-3` (stereo unspecified), for which, in experiment [1], the compound was called inactive. The Potency result in [2], in experiment [3], in experiment [4], in [5] and in [6] was “inactive” in each case.
Turning to `N#C/C(=C\c1ccc(O)c(O)c1)C(=O)NCCCc1ccccc1`, in experiment [1], the call was inactive. For the same compound, the Potency entry in experiment [2], in experiment [4], in [5] and in experiment [10] was “inactive” each time.
In the case of `COc1cc2nc(N3CCN(C(=O)OCc4ccccc4)C(C(=O)NC(C)(C)C)C3)nc(N)c2cc1OC` (stereo unspecified), in experiment [1], the outcome was inactive. The Potency result in experiment [2], in experiment [3], in experiment [4], in [5], in experiment [6] and in experiment [7] was “inactive” throughout.
For `O=C(Nc1ccccc1)c1cc([N+](=O)[O-])ccc1Cl`, the compound was classed as inactive in experiment [1]. The Potency result in experiment [2], in experiment [3], in [4], in [5], in experiment [6] and in [9] was “inactive” in each case. Also, the Potency entry in experiment [10] was “inactive”.
Consider `NC(N)=NC(=O)c1nc(Cl)c(N2CCCCCC2)nc1N`, for which the compound was classed as inactive in experiment [1]. The Potency result in experiment [2], in [3], in experiment [4], in experiment [5], in experiment [6] and in experiment [7] was “inactive” each time.
As for `N#C/C(=C\c1ccc(O)c(O)c1)C(=O)NCc1ccccc1`, the compound was classed as inactive in [1]. In addition, the Potency entry in experiment [2], in experiment [8], in [4], in [5] and in experiment [10] was “inactive” in each case.
With `N#C/C(=C\c1c[nH]c2ccccc12)C(=O)c1ccc(O)c(O)c1`, the call in [1] was inactive. In addition, the Potency result in experiment [2], in experiment [5], in experiment [6], in experiment [9] and in [7] was “inactive” each time.
Regarding `O=C(O)[C@@H]1C[C@@H](C(=O)O)N1`, the compound was classed as inactive in experiment [1]. The Potency result in experiment [2], in experiment [8], in experiment [4], in experiment [5], in [6] and in [9] was “inactive” in each case. Further, the Potency entry in experiment [10] was “inactive”.
As to `CCCCCCCCCCCCCCCCCCNC(=O)OCC(COP(=O)([O-])OCC[n+]1ccsc1)OC` (stereo unspecified), in [1], the result was inactive. Also, the Potency result in [2], in experiment [3], in [4] and in experiment [5] was “inactive” each time.
`O=Nc1ccc2oc(=O)ccc2c1`: the outcome in [1] was inactive. Moreover, the Potency result in experiment [2], in experiment [3], in experiment [4] and in experiment [5] was “inactive” throughout.
As to `CCCCC#Cc1nc(NC)c2ncn([C@@H]3O[C@H](CO)[C@@H](O)[C@H]3O)c2n1`, the compound was called inactive in [1]. For the same compound, the Potency entry in [3], in experiment [4], in [5], in experiment [6] and in [9] was “inactive” throughout.
Turning to `Nc1ncnc2c1ncn2[C@@H]1O[C@H](COP(=O)(O)OP(=O)(O)OP(=O)(O)OP(=O)(O)OC[C@@H]2O[C@H](n3cnc4c(N)ncnc43)[C@@H](O)[C@H]2O)[C@@H](O)[C@H]1O`, in experiment [1], the call was inactive. Besides, the Potency result in experiment [3], in [4], in experiment [5], in experiment [6], in experiment [9] and in [7] was “inactive” in each case.
